Reference: ChEMBL document CHEMBL4888484, “Replenishing the malaria drug discovery pipeline: Screening and hit evaluation of the MMV Hit Generation Library 1 (HGL1) against asexual blood stage Plasmodium falciparum ,using a nano luciferase reporter read-out” (2022)
The campaign covered roughly 150,000 compounds. About 540 (0.36%) showed an effect of 50% or more. The sample holds strong results, similar compounds and a random draw of the others, so the mix is not that of the screen.

Each compound was assayed on Plasmodium falciparum (assay: Primary screen in NF54 nanoGlo assay, in single point, at 2uM, 72h; a lower Z score goes with more inhibition). Conditions: timepoint 72 hour.
Type: functional, Erythrocyte

Row | SMILES | % Inhibition [%] | Z score
1 | Cc1ccnc([C@@H](NC(=O)c2c[nH]c3cc(C)nn3c2=O)C2CC2)c1 | -2 | 0.39
2 | O=C(Nc1cc(N2CCCS2(=O)=O)ccc1O)c1cccc(Oc2cccc(C(F)(F)F)c2)c1 | 99 | -18.11
3 | COc1cccc(N2C(=O)C[C@]3(CC3(c3ccccc3)c3ccccc3)C2=O)c1 | 35 | -0.08
4 | CCc1cnccc1NC(=O)CCCC1CCOCC1 | -3 | 0.38
5 | Cc1cccn(CC(=O)NCC(=O)Nc2cccnc2)c1=O | -6 | 0.7
6 | Nc1c2c(-c3ccc(F)cc3)nc(NCCN3CCCCC3)nc2nn1-c1ccc(Cl)cc1 | -19 | 1.69
7 | CC1(C)C2CCC(C2)C1CC1OCC(C[N+]2(Cc3ccccc3)CCCCC2)O1 (stereo unspecified) | -7 | 1.37
8 | CC(=O)NCCn1ccnc1-c1ccc(F)c(F)c1F | -9 | 1.18
9 | Cc1cc(C)cc(NC(=O)C23CCC(C)(C(=O)C2=O)C3(C)C)c1 (stereo unspecified) | 9 | -1.39
10 | CN1CC2(CCN(Cc3ccccc3OCCc3ccccc3)CC2)CC1=O | 0 | -0.02
11 | O=C(N[C@@H](Cn1nccn1)c1ccccc1)c1cc(Br)ccc1Cl | 57 | -6.89
12 | CCc1c(C)nc(C)nc1N1CC[C@H](NC(=O)c2cc(C)on2)[C@@H](O)C1 | 8 | -1.41
13 | COc1ccc(C(=O)N(Cc2ccc(OS(=O)(=O)c3ccc(F)cc3)cc2)C(C)C)c(OC)c1 | -14 | 1.5
14 | Cc1nc(N(C)C)cc(N2CCN(C(=O)C3CCCC3)CC2)n1 | -17 | 1.88
15 | CN1CCC(N(C)C(=O)c2ccccc2NC2CCCCC2)CC1 | 6 | -1.03
16 | O=C(Nc1ccccc1C(=O)N1CCCCC1)[C@H]1CCCN(S(=O)(=O)c2cccs2)C1 | 3 | -0.58
17 | COC(=O)c1cn(CCc2cn3ccccc3n2)cc2c(O)nnc1-2 | -7 | 0.84
18 | Cc1nonc1CC(=O)NCCCn1ccnn1 | -4 | 0.49
19 | CCc1ncc(NC(=O)c2coc(-c3ccccc3)n2)cn1 | -21 | 2.66
20 | COc1ccc(NC(=O)C2(N(Cc3nc(-c4ccccc4)cs3)C(=O)Cn3nnc4ccccc43)CCCCC2)cc1 | 55 | -6.2
21 | COc1cc(OC)cc(C(=O)Nc2ccc3nc(N4CCC(C)CC4)cc(C)c3c2)c1 | 58 | -3.66
22 | Cc1ccc(N2S(=O)(=O)c3ccccc3S2(=O)=O)cc1 | 4 | -0.44
